# Measured values reported in PubChem BioAssay (EPA / NIEHS).
# Inconclusive results are not listed. Active and inactive are the calls of the source. The calls were made as follows, unless noted: active = hit-call score of the fitted dose curve at least 0.9, where 1 is the maximum; inactive = score below 0.9.
# What was measured:
# [1] = molecular target: Estrogen-related receptor gamma (Homo sapiens) (UniProt P62508); assay: ATG_ERRg_TRANS: Attagene TRANS-FACTORIAL HepG2 Assay for human Estrogen-Related Receptor gamma (ERRg) (AID 2282977; active = hit-call score of the fitted dose curve at least 0.9, where 1 is the maximum;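 also: hits increase reporter signal over DMSO so potencies reflect activators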); settings: HepG2 Attagene TRANS reporter, ERRg transactivation
# How it was run: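 Exogenous NR-Gal4 chimera activity measured as reporter transcript induction after 24 h in transiently transfected HepG2 cells. RNA reverse-transcribed, PCR-amplified, 6-FAM-labelled and resolved by capillary electrophoresis; increase over DMSO baseline.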
# [2] = molecular target: Glucocorticoid receptor (Homo sapiens) (UniProt P04150); assay: ATG_GR_TRANS: Attagene TRANS-FACTORIAL HepG2 Assay for human Glucocorticoid Receptor (GR) (AID 2282978; active = hit-call score of the fitted dose curve at least 0.9, where 1 is the maximum;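 also: activators score as hits since higher reporter transcript over DMSO is fitted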); settings: HepG2 Attagene TRANS GR reporter, mRNA transcription
# How it was run: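 Exogenous NR-GAL4 fusion activity was assessed through induced GAL4-UAS reporter transcripts in transfected human HepG2 cells, quantified after 24 h by RT-PCR and fluorescent capillary electrophoresis with DMSO as baseline.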
# [3] = molecular target: Bile acid receptor (Homo sapiens) (UniProt Q96RI1); assay: ATG_FXR_TRANS: Attagene TRANS-FACTORIAL HepG2 Assay for Farnesoid X Receptor (FXR) (AID 2282979; active = hit-call score of the fitted dose curve at least 0.9, where 1 is the maximum;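 also: hits raise reporter mRNA above DMSO so AC50 marks FXR activation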); settings: HepG2 Attagene TRANS FXR-GAL4 reporter transcription
# How it was run: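 Read-out: fluorescent reporter transcripts quantified by capillary electrophoresis after RT-PCR of total RNA. Source cells were HepG2 transiently carrying chimeric NR-GAL4 plus GAL4-UAS reporter units, dosed 24 h. Activity fitted upward relative to DMSO baseline.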
# [4] = molecular target: Hepatocyte nuclear factor 4-alpha (Homo sapiens) (UniProt P41235); assay: ATG_HNF4a_TRANS: Attagene TRANS-FACTORIAL HepG2 Assay for human Hepatocyte Nuclear Factor 4 alpha (HNF4a) (AID 2282982; active = hit-call score of the fitted dose curve at least 0.9, where 1 is the maximum); settings: HepG2 HNF4a transactivation reporter, mRNA readout
# How it was run: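 In this trans-factorial format, a chimeric HNF4a-GAL4 fusion drives a GAL4-UAS reporter in transfected HepG2 liver cells. After 24 h treatment, reporter mRNA induction is measured by RT-PCR with capillary electrophoresis, relative to DMSO.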
# [5] = ATG_M_06_TRANS: Attagene TRANS-FACTORIAL HepG2 Assay for M06 Transcription Factor (Internal Marker) (AID 2282983; active = hit-call score of the fitted dose curve at least 0.9, where 1 is the maximum); settings: HepG2 Attagene TRANS M06 internal marker reporter
# How it was run: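 Read-out: fluorescent reporter cDNA fragments resolved by capillary electrophoresis after RT-PCR and HpaI cut. Source cells were HepG2 carrying transfected multi-reporter GAL4 constructs, dosed 24 h. Increase over DMSO control analysed.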
# [6] = molecular target: Transcriptional activator Myb (Homo sapiens) (UniProt P10242); assay: ATG_Myb_CIS: Attagene CIS-FACTORIAL HepG2 Assay for human Myeloblastosis (Myb) Proto-Oncogene Transcription Factor (AID 2282986); settings: HepG2 Attagene CIS-FACTORIAL Myb reporter transcription; actives raise or lower the signal
# How it was run: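 In this HepG2 transient-transfection format, cis-regulated reporter mRNA is quantified 24 h post-dosing by RT-PCR with capillary electrophoresis, fitted bidirectionally to DMSO baseline.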
# [7] = molecular target: Nuclear respiratory factor 1 (Homo sapiens) (UniProt Q16656); assay: ATG_NRF1_CIS: Attagene CIS-FACTORIAL HepG2 Assay for human Nuclear Respiratory Factor 1 (NRF1) Orphan Gene (AID 2282987); settings: HepG2 NRF1 cis-element reporter, Attagene multiplex; actives raise or lower the signal
# How it was run: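 Using DMSO as baseline, gain- or loss-of-signal was fitted for reporter mRNA levels in HepG2 cells transiently transfected with cis-regulated reporter units. Samples were taken 24 h after dosing and read by RT-PCR with capillary electrophoresis.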
# [8] = molecular target: Myc proto-oncogene protein (Homo sapiens) (UniProt P01106); assay: ATG_Myc_CIS: Attagene CIS-FACTORIAL HepG2 Assay for human Myelocytomatosis (Myc) Proto-Oncogene Transcription Factor (AID 2282990); settings: HepG2, Attagene cis-reporter transcription factor activity; actives raise or lower the signal
# How it was run: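 Multiplexed cis-reporter transcription in HepG2 cells after 24 h chemical treatment. Reporter mRNA measured by RT-PCR and capillary electrophoresis fluorescence; activity fitted bidirectionally against DMSO control.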
# [9] = ATG_NF_kB_CIS: Attagene CIS-FACTORIAL HepG2 Assay for human Nuclear Factor Kappa B (NF-kB) (AID 2282991); settings: HepG2 Attagene cis-factorial NF-kB reporter mRNA; actives raise or lower the signal
# How it was run: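 Endpoint from a 52-component multiplexed HepG2 reporter panel: cis-regulated transcription units transiently transfected, 24 h dosing, reporter mRNA quantified by RT-PCR and capillary electrophoresis, scored as increase or decrease against DMSO.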
# [10] = ATG_NRF2_ARE_CIS: Attagene CIS-FACTORIAL HepG2 Assay for human Nuclear Factor Erythroid 2 Related Factor 2 (NFR2) response to Antioxidant Response Elements (ARE) (AID 2282992); settings: HepG2 Attagene ARE/NRF2 reporter, transcription factor activity; actives raise or lower the signal
# How it was run: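 Readout: reporter mRNA quantified by RT-PCR plus FAM-labelled primer extension, HpaI digestion and capillary electrophoresis, 24 h after dosing transfected HepG2 cells. Gain or loss of signal is fitted bidirectionally against DMSO baseline.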
# [11] = ATG_Oct_MLP_CIS: Attagene CIS-FACTORIAL HepG2 Assay for human Octamer-Binding Transcription Factor (Oct) (AID 2282993); settings: HepG2 Attagene cis-factorial Oct reporter, mRNA; actives raise or lower the signal
# How it was run: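 Transfected HepG2 cells, 24 h treatment. Reporter mRNA quantified by RT-PCR–capillary electrophoresis; bidirectional fitting against DMSO.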
# [12] = molecular target: Cellular tumor antigen p53 (Homo sapiens) (UniProt P04637); assay: ATG_p53_CIS: Attagene CIS-FACTORIAL HepG2 Assay for human p53 Transcription Factor (AID 2282994); settings: HepG2 p53 cis-element reporter, Attagene mRNA; actives raise or lower the signal
# How it was run: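 Read-out: reporter mRNA by RT-PCR plus capillary electrophoresis with fluorescence detection. Human HepG2 liver cells carried transfected multi-reporter cis-element constructs, dosed 24 h. Gain or loss of signal fitted bidirectionally against DMSO control.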
# [13] = ATG_M_32_TRANS: Attagene TRANS-FACTORIAL HepG2 Assay for M32 Transcription Factor (Internal Marker) (AID 2282984; active = hit-call score of the fitted dose curve at least 0.9, where 1 is the maximum;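 also: transcript level of a background control reporter unit measured by RT-PCR and capillary electrophoresis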); settings: HepG2 Attagene TRANS M32 internal marker reporter
# How it was run: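 After 24 h dosing of transfected HepG2 cells, total RNA was reverse-transcribed, reporter sequences PCR-amplified, 6-FAM labelled by primer extension and HpaI-digested before capillary electrophoresis. Signal increase over DMSO was fitted.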
# [14] = ATG_NFI_CIS: Attagene CIS-FACTORIAL HepG2 Assay for human Nuclear Factor I (NFI) (AID 2282989); settings: HepG2 cis-regulatory reporter, NFI response element transcription; actives raise or lower the signal
# How it was run: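 Reporter transcription driven by endogenous transcription factors in HepG2 cells; 24 h treatment. Quantitation by labelled RT-PCR fragments on capillary electrophoresis, gain- or loss-of-signal relative to DMSO.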
# [15] = molecular target: Oxysterols receptor LXR-alpha (Homo sapiens) (UniProt Q13133); assay: ATG_LXRa_TRANS: Attagene TRANS-FACTORIAL HepG2 Assay for human Liver X Receptor alpha (LXRa) (AID 2282980; active = hit-call score of the fitted dose curve at least 0.9, where 1 is the maximum); settings: HepG2 Attagene TRANS reporter, LXRa transactivation
# How it was run: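 Read-out: reporter transcript levels by RT-PCR plus capillary electrophoresis, fluorescence intensity. Transiently transfected HepG2, exogenous NR-GAL4 chimera, GAL4-UAS reporters; 24 h compound exposure. Activity = increase over DMSO negative control.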
# [16] = molecular target: Oxysterols receptor LXR-beta (Homo sapiens) (UniProt P55055); assay: ATG_LXRb_TRANS: Attagene TRANS-FACTORIAL HepG2 Assay for human Liver X Receptor beta (LXRb) (AID 2282981; active = hit-call score of the fitted dose curve at least 0.9, where 1 is the maximum); settings: HepG2 Attagene TRANS GAL4-LXRb reporter, mRNA
# How it was run: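 Measures induction of a Gal4-driven reporter transcript in HepG2 cells expressing an exogenous LXRb-Gal4 fusion. Cells are exposed to compound for 24 h before RNA isolation and RT-PCR with capillary electrophoresis detection.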
# [17] = molecular target: Nuclear receptor subfamily 4 group A member 2 (Homo sapiens) (UniProt P43354); assay: ATG_NURR1_TRANS: Attagene TRANS-FACTORIAL HepG2 Assay for human Nuclear Receptor Related Protein 1 (NURR1) (AID 2282985; active = hit-call score of the fitted dose curve at least 0.9, where 1 is the maximum); settings: HepG2 Attagene TRANS reporter, mRNA readout
# How it was run: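 Chimeric NR-Gal4 fusion activity measured in HepG2 after 24 h treatment. Reporter transcripts detected by RT-PCR and capillary electrophoresis fluorescence; positive-direction curve fitting against DMSO.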
# [18] = BSK_3C_TissueFactor: BioMAP Diversity Plus: 3C Assay for Tissue Factor Biomarker Activity (AID 2282997); settings: BioMAP 3C HUVEC, tissue factor biomarker readout; actives raise or lower the signal
# How it was run: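 HUVEC, 3C system, 24 h post-dose; Tissue Factor by ELISA; bidirectional fit vs DMSO baseline.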
# [19] = BSK_3C_uPAR: BioMAP Diversity Plus: 3C Assay for Urokinase-type plasminogen activator receptor (uPAR) Biomarker Activity (AID 2282998); settings: BioMAP 3C HUVEC, uPAR biomarker ELISA; actives raise or lower the signal
# How it was run: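 Readout: ELISA for surface uPAR. System: human umbilical vein endothelial primary cells, 24 h after chemical exposure. Analysis: bidirectional fit, DMSO baseline.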
# [20] = BSK_3C_VCAM1: BioMAP Diversity Plus: 3C Assay for Vascular cell adhesion molecule 1 (VCAM1) Biomarker Activity (AID 2282999); settings: BioMAP 3C HUVEC, VCAM1 ELISA, cytokine-stimulated; actives raise or lower the signal
# How it was run: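 Vascular primary endothelium (human umbilical vein) was exposed to chemicals and assayed 24 h later. VCAM-1 levels came from ELISA, with DMSO serving as baseline for bidirectional fitting.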
# Sequence of Hepatocyte nuclear factor 4-alpha (Homo sapiens) (P41235 whole entry, looked up, the tested form may be a part): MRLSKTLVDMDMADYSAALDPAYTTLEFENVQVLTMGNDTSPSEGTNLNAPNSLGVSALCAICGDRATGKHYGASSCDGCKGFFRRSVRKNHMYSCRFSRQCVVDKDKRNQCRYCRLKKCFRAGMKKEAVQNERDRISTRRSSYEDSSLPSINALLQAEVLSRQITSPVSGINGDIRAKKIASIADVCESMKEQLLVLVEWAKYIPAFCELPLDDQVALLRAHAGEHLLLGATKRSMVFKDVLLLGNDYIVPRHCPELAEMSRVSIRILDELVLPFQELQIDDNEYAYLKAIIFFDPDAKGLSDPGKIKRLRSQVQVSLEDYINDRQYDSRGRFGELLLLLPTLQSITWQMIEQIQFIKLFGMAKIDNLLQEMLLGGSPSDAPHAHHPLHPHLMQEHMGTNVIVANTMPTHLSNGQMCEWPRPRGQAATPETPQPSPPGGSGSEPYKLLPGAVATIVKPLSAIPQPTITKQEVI
# Sequence of Glucocorticoid receptor (Homo sapiens) (P04150 whole entry, looked up, the tested form may be a part): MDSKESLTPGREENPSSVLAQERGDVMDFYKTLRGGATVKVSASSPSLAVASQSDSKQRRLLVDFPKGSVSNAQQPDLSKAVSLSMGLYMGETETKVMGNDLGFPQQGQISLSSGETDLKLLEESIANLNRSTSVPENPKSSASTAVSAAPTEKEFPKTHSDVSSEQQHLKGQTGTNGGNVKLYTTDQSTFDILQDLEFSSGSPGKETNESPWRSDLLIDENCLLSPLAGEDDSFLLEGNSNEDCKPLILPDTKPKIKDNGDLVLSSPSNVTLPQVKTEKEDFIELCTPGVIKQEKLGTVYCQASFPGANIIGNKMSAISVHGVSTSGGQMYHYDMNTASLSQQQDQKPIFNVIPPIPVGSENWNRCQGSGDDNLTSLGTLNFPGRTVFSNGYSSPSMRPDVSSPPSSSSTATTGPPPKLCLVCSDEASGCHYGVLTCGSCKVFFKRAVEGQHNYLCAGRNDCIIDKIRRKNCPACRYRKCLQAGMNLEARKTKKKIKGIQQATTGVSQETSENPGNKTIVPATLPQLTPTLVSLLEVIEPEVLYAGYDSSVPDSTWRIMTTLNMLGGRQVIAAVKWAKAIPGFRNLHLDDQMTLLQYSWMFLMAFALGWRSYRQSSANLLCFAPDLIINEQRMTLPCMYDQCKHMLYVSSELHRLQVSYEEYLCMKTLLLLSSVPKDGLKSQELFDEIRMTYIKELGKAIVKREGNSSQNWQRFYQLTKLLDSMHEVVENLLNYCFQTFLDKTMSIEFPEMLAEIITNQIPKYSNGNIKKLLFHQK
# Sequence of Nuclear receptor subfamily 4 group A member 2 (Homo sapiens) (P43354 whole entry, looked up, the tested form may be a part): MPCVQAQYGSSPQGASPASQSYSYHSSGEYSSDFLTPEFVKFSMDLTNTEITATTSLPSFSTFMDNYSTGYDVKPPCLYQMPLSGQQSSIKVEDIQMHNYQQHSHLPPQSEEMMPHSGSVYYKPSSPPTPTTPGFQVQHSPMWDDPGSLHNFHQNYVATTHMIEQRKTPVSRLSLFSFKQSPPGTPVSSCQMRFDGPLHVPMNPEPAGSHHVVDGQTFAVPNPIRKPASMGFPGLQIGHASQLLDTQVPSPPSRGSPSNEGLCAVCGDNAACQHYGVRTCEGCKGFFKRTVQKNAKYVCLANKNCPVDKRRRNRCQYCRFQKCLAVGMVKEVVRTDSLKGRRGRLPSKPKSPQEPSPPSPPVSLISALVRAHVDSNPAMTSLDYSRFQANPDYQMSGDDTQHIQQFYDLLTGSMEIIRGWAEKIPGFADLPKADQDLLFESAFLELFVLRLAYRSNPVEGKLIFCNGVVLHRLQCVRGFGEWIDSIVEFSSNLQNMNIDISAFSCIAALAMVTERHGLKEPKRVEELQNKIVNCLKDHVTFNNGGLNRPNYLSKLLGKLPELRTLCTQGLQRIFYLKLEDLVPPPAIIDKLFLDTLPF
# Sequence of Nuclear respiratory factor 1 (Homo sapiens) (Q16656 whole entry, looked up): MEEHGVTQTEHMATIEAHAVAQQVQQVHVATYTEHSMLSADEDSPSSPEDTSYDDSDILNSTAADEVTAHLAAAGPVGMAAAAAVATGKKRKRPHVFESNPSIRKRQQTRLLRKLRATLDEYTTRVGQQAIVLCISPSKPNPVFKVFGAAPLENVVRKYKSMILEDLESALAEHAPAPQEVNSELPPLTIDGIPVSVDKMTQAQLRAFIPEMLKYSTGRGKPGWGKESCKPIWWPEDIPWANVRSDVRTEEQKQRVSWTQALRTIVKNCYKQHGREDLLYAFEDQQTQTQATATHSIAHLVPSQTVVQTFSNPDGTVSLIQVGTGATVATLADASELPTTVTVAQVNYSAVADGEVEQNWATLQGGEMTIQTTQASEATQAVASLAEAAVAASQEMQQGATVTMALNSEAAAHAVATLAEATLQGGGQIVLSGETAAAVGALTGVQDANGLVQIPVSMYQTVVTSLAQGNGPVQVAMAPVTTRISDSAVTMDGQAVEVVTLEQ
# Sequence of Transcriptional activator Myb (Homo sapiens) (P10242 whole entry, looked up): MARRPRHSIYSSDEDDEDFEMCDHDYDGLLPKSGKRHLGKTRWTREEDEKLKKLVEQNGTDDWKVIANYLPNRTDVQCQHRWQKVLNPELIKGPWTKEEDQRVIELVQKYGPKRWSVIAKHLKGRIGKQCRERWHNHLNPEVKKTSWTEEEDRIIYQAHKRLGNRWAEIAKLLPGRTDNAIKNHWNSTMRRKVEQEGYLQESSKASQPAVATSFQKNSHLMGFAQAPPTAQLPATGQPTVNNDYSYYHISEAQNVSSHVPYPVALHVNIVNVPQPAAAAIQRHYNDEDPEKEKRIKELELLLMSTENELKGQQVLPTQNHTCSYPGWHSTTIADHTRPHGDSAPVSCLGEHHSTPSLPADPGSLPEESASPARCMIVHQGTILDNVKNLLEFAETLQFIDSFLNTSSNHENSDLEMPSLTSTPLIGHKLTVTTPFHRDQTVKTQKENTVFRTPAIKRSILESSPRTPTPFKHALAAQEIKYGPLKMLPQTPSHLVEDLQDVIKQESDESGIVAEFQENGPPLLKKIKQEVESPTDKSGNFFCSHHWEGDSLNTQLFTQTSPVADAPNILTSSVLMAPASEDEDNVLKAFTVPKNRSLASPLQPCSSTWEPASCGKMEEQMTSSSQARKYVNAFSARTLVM
# Sequence of Myc proto-oncogene protein (Homo sapiens) (P01106 whole entry, looked up): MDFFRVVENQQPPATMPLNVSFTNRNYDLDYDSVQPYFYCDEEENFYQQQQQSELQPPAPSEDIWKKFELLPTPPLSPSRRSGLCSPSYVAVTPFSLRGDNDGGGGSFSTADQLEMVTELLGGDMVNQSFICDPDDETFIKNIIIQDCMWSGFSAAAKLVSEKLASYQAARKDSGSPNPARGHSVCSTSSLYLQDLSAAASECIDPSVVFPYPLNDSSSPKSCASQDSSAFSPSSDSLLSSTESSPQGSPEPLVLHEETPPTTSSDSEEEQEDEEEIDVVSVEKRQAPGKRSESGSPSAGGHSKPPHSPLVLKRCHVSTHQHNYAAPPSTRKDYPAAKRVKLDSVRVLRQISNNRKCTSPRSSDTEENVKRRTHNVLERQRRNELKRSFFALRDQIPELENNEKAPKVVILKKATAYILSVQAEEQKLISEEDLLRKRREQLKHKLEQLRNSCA
# Sequence of Estrogen-related receptor gamma (Homo sapiens) (P62508 whole entry, looked up, the tested form may be a part): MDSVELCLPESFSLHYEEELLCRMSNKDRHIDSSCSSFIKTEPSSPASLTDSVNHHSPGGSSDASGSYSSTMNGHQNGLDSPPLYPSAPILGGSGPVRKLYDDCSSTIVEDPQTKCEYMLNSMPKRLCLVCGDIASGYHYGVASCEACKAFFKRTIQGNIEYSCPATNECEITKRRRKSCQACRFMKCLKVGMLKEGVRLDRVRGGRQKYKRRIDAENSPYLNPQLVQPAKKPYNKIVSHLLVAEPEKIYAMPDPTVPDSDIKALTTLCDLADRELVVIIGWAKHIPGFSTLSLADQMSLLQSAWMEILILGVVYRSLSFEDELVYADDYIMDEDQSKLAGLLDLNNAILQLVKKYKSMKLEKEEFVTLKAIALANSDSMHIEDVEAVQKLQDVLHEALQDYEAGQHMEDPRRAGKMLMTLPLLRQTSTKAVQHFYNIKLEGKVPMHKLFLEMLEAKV
# Sequence of Cellular tumor antigen p53 (Homo sapiens) (P04637 whole entry, looked up): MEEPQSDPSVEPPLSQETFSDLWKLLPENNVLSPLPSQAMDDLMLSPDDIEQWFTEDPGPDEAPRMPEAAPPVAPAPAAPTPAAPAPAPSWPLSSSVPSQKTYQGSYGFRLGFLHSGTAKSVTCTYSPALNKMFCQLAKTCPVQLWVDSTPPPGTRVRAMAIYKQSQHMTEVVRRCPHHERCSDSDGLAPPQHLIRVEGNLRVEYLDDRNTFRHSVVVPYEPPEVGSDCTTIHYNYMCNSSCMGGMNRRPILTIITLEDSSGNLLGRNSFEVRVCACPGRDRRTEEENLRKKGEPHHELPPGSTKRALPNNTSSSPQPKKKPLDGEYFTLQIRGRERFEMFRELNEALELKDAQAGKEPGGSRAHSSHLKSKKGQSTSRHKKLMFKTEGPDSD
# Sequence of Oxysterols receptor LXR-beta (Homo sapiens) (P55055 whole entry, looked up, the tested form may be a part): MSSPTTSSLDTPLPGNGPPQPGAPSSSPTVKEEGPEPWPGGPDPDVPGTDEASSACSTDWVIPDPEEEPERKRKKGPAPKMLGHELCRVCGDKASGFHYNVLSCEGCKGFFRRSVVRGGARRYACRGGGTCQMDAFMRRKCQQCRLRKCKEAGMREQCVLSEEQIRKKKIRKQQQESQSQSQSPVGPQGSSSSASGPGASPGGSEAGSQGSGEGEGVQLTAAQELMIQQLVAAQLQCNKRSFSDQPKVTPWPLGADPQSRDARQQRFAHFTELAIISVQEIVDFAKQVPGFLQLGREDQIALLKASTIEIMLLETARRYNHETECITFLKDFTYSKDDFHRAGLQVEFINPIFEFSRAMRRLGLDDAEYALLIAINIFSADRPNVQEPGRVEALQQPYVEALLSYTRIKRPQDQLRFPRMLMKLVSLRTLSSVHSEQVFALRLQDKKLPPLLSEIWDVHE
smiles,measurement,setting,value
CC(=O)OC1CCCCC1,outcome,[1],inactive
same,outcome,[2],inactive
same,outcome,[3],inactive
same,outcome,[4],inactive
same,outcome,[5],inactive
same,outcome,[6],inactive
same,outcome,[7],inactive
same,outcome,[8],inactive
same,outcome,[9],inactive
same,outcome,[10],inactive
same,outcome,[11],inactive
same,outcome,[12],inactive
CO[Si](C)(C)OC,outcome,[1],inactive
same,outcome,[2],inactive
same,outcome,[4],inactive
same,outcome,[5],inactive
same,outcome,[13],inactive
same,AC50,[6],151 µM (active)
same,outcome,[14],inactive
same,AC50,[8],158 µM (active)
same,outcome,[9],inactive
same,outcome,[10],inactive
same,outcome,[11],inactive
same,outcome,[12],inactive
CC1=CC(C)C(C=O)CC1 (centres undefined),outcome,[1],inactive
same,outcome,[2],inactive
same,outcome,[15],inactive
same,outcome,[16],inactive
same,outcome,[4],inactive
same,outcome,[5],inactive
same,outcome,[13],inactive
same,outcome,[17],inactive
same,outcome,[6],inactive
same,outcome,[7],inactive
same,outcome,[14],inactive
same,outcome,[8],inactive
same,outcome,[9],inactive
same,AC50,[10],14.1 µM (active)
same,outcome,[11],inactive
same,outcome,[12],inactive
CCc1cccc(C)c1N,outcome,[1],inactive
same,outcome,[2],inactive
same,outcome,[15],inactive
same,outcome,[4],inactive
same,outcome,[17],inactive
same,outcome,[6],inactive
same,outcome,[7],inactive
same,outcome,[14],inactive
same,outcome,[8],inactive
same,outcome,[9],inactive
same,outcome,[10],inactive
same,outcome,[11],inactive
same,outcome,[12],inactive
C=CC(=O)OCCCCCCOC(=O)C=C,outcome,[1],inactive
same,outcome,[16],inactive
same,outcome,[4],inactive
same,outcome,[5],inactive
same,outcome,[13],inactive
same,outcome,[17],inactive
same,outcome,[6],inactive
same,outcome,[7],inactive
same,outcome,[14],inactive
same,outcome,[8],inactive
same,AC50,[10],6.61 µM (active)
same,AC50,[11],26.2 µM (active)
same,AC50,[12],174 µM (active)
same,AC50,[18],3.97 µM (active)
same,AC50,[19],20 µM (active)
same,AC50,[20],10.4 µM (active)
